Experimental data from the supplement of paper PMC13380429.

System: Vero E6 infected with SARS-CoV-2
Experiment: inhibition of SARS-CoV-2 cytopathic effect; higher = more antiviral protection, active = above 15
Conditions: 48 h

Measured: inhibition of SARS-CoV-2 cytopathic effect

NS(=O)(=O)c1cc2c(cc1C(F)(F)F)NC(Cc1ccccc1)NS2(=O)=O (stereo not given) [bendroflumethiazide]
inactive: 1 nM -0.89% | 8.33 nM -3.12% | 100 nM -0.42% | 833.33 nM -1.39% | 10000 nM 0.82%

CSCC[C@H](NC(=O)[C@H](CC(C)C)NC(=O)CNC(=O)[C@H](Cc1ccccc1)NC(=O)[C@H](Cc1ccccc1)NC(=O)[C@H](CCC(N)=O)NC(=O)[C@H](CCC(N)=O)NC(=O)[C@@H]1CCCN1C(=O)[C@H](CCCCN)NC(=O)[C@@H]1CCCN1C(=O)[C@@H](N)CCCN=C(N)N)C(N)=O [substance-P]
inactive: 1 nM -5.5% | 8.33 nM -11.3% | 100 nM -9.37% | 833.33 nM -10.4% | 10000 nM -5.64%

FC(F)(F)C(F)(F)C(F)(F)N(C(F)(F)C(F)(F)C(F)(F)F)C(F)(F)C(F)(F)C(F)(F)F [perfluamine]
inactive: 1 nM -4.49% | 8.33 nM -1.58% | 100 nM -5.22% | 833.33 nM -3.78% | 10000 nM -1.62%

CC(C)=CCC/C(C)=C/CC/C(C)=C/C=C/C(C)=C/C(=O)O [peretinoin]
inactive: 1 nM 0.75% | 8.33 nM 0.23% | 100 nM -1.49% | 833.33 nM 0.48% | 10000 nM 0.08%

Cc1onc(-c2c(Cl)cccc2Cl)c1C(=O)N[C@@H]1C(=O)N2[C@@H]1SC(C)(C)[C@@H]2C(=O)O [dicloxacillin]
inactive: 1 nM 0.8% | 8.33 nM -0.85% | 100 nM -0.59% | 833.33 nM 1% | 10000 nM 1.51%

NCCCC[C@H](N[C@@H](CCc1ccccc1)C(=O)O)C(=O)N1CCC[C@H]1C(=O)O [lisinopril]
inactive: 1 nM 0.42% | 8.33 nM 0.67% | 100 nM 0.78% | 833.33 nM 0.97% | 10000 nM 1.56%

N=C(N)NCCC[C@@H](N)C(=O)N[C@@H](CCCNC(=N)N)C(=O)N1CCC[C@H]1C(=O)N1C[C@H](O)C[C@H]1C(=O)NCC(=O)N[C@@H](Cc1cccs1)C(=O)N[C@@H](CO)C(=O)N1Cc2ccccc2C[C@@H]1C(=O)N1[C@H](C(=O)N[C@@H](CCCNC(=N)N)C(=O)O)C[C@@H]2CCCC[C@@H]21 [icatibant-acetate]
inactive: 1 nM -2.62% | 8.33 nM -4.61% | 100 nM -4.27% | 833.33 nM 2.14% | 10000 nM 1.26%

C[C@@H](C1=C(CCN(C)C)Cc2ccccc21)c1ccccn1 (racemic) [dimetindene]
inactive: 1 nM -0.06% | 8.33 nM 0.69% | 100 nM 0.085% | 833.33 nM 1.68% | 10000 nM 1.16%

c1ccc2c(c1)OC[C@H](CNCCCOc1ccc3c(c1)OCO3)O2 [osemozotan]
inactive: 1 nM 2.23% | 8.33 nM 1.12% | 100 nM 3.35% | 833.33 nM 1.42% | 10000 nM 0.79%

CCCCN(Cc1ccc(C(=O)NO)cc1)C(=O)Nc1ccccc1 [nexturastat-A]
inactive: 1 nM 0.96% | 8.33 nM 0.67% | 100 nM -0.8% | 833.33 nM -3.85% | 10000 nM -13.9%

O=C(O)[C@H](Cc1c[nH]c2ccccc12)N1C(=O)c2ccccc2C1=O
inactive: 1 nM 2.9% | 8.33 nM 3.8% | 100 nM -0.51% | 833.33 nM -0.14% | 10000 nM 0.14%

NCCCNCCSP(=O)(O)O [amifostine]
inactive: 1 nM 5.31% | 8.33 nM 3.29% | 100 nM 4.42% | 833.33 nM 1.87% | 10000 nM 3.86%

CCN1CCCC1CNC(=O)c1cc(S(N)(=O)=O)ccc1OC (stereo not given) [sulpiride]
inactive: 1 nM 0.06% | 8.33 nM -1.14% | 100 nM 0.7% | 833.33 nM 1.07% | 10000 nM 0.685%

CN(C)CCCSc1ccccc1NC(=O)/C=C/c1ccccc1 [cinanserin]
inactive: 1 nM 1.46% | 8.33 nM 0.94% | 100 nM -0.47% | 833.33 nM -4.69% | 10000 nM -4.38%

Oc1cc(CNC(=S)/C=C/c2cc(O)c(O)c(Br)c2)cc(O)c1O
inactive: 1 nM 0.9% | 8.33 nM 0.99% | 100 nM 2.87% | 833.33 nM 5.44%
active: 10000 nM 19.8%

CS[C@H]1SC[C@H]2C(=O)N(C)[C@@H](C(C)C)C(=O)OC[C@@H](NC(=O)c3cnc4ccccc4n3)C(=O)N[C@@H](C)C(=O)N(C)[C@@H]1C(=O)N(C)[C@@H](C(C)C)C(=O)OC[C@@H](NC(=O)c1cnc3ccccc3n1)C(=O)N[C@@H](C)C(=O)N2C [echinomycin]
inactive: 1 nM 2% | 8.33 nM -4.69% | 100 nM -19.9% | 833.33 nM -17.1% | 10000 nM -27%

O=C(NCC1CCOCC1)c1cnc(Nc2ccc(Cl)cc2Cl)nc1C(F)(F)F
inactive: 1 nM -0.74% | 8.33 nM 0.36% | 100 nM 0.86% | 833.33 nM 1.5% | 10000 nM 3.56%

CC(C)n1nnc2cc(C(=O)O)ccc21
inactive: 1 nM 2.69% | 8.33 nM 0.35% | 100 nM -0.23% | 833.33 nM -0.38% | 10000 nM -1.63%

COc1nc(N)nc2c1ncn2[C@@H]1O[C@H](CO)[C@@H](O)[C@@H]1O [nelarabine]
inactive: 1 nM -1.29% | 8.33 nM -1.48% | 100 nM -0.71% | 833.33 nM -0.9% | 10000 nM 1.12%

Oc1cccc(-c2c3nc(c(-c4cccc(O)c4)c4ccc([nH]4)c(-c4cccc(O)c4)c4nc(c(-c5cccc(O)c5)c5ccc2[nH]5)CC4)C=C3)c1 [temoporfin]
inactive: 1 nM -0.78% | 8.33 nM 3.96% | 100 nM -0.62% | 833.33 nM -2.48% | 10000 nM -5.99%

O=C(Nc1ccc(-c2ccnc(Nc3ccc(N4CCOCC4)cc3)n2)cc1)C1CCCN1 (stereo not given)
inactive: 1 nM -1.37% | 8.33 nM -1.43% | 100 nM -0.97% | 833.33 nM -1.01% | 10000 nM 8.93%

CNC(=O)c1cccc(NC(=O)N2CCC(Oc3ccccc3Cl)CC2)c1
inactive: 1 nM 0.48% | 8.33 nM -3.23% | 100 nM -1.17% | 833.33 nM -2.36% | 10000 nM -3.23%

CC[C@@H](CO)NCCN[C@@H](CC)CO [ethambutol]
inactive: 1 nM 3.83% | 8.33 nM 4.26% | 100 nM 4.86% | 833.33 nM 5.12% | 10000 nM 2.55%

CN[C@@H](C)C(=O)N[C@H]1CCCC[C@H]2CC[C@@H](C(=O)N[C@@H](c3ccccc3)c3cn(CCCCc4ccc(CCCCn5cc([C@@H](NC(=O)[C@@H]6CC[C@@H]7CCCC[C@H](NC(=O)[C@H](C)NC)C(=O)N76)c6ccccc6)nn5)cc4)nn3)N2C1=O
inactive: 1 nM -2.38% | 8.33 nM -0.21% | 100 nM -2.09% | 833.33 nM -4.99% | 10000 nM -13.1%

CC1=NN=C(c2ccc(N)cc2)c2cc3c(cc2C1)OCO3
inactive: 1 nM -2.65% | 8.33 nM -5.13% | 100 nM -1.01% | 833.33 nM 2.88% | 10000 nM 0.44%

Cn1cc(C(=O)C(=O)N[C@H]2CN3CCC2CC3)c2ccccc21
inactive: 1 nM 0.78% | 8.33 nM 1.33% | 100 nM 0.72% | 833.33 nM -1.49% | 10000 nM 1.51%

C[C@@H]1O[C@@H]1P(=O)(O)O
inactive: 1 nM 0.82% | 8.33 nM -0.13% | 100 nM -0.02% | 833.33 nM 0.37% | 10000 nM 0.09%

COc1cc2nccc(Oc3ccc(NC(=O)NC4CC4)c(Cl)c3)c2cc1C(N)=O [lenvatinib]
inactive: 1 nM -1.78% | 8.33 nM -0.25% | 100 nM -0.32% | 833.33 nM -0.03% | 10000 nM 8.44%

Cn1cc(C2=C(c3cn(CCCSC(=N)N)c4ccccc34)C(=O)NC2=O)c2ccccc21 [bisindolylmaleimide-IX]
inactive: 1 nM -1.28% | 8.33 nM -0.79% | 100 nM -3.04% | 833.33 nM 1% | 10000 nM -1.54%

C[C@H]1[C@@H](O)O[C@@H]2O[C@@]3(C)CC[C@H]4[C@H](C)CC[C@@H]1[C@@]24OO3
inactive: 1 nM 0.99% | 8.33 nM 1.14% | 100 nM 1.39% | 833.33 nM 1.43% | 10000 nM 0.11%

O=[N+]([O-])c1nccn1CC(O)CN1CCCCC1 (stereo not given) [pimonidazole]
inactive: 1 nM 0.08% | 8.33 nM 0.87% | 100 nM 1.45% | 833.33 nM 2.08% | 10000 nM -0.59%

CN(C)c1nc(N(C)C)nc(N(C)C)n1 [altretamine]
inactive: 1 nM 2.31% | 8.33 nM -1.41% | 100 nM 0.54% | 833.33 nM -0.29% | 10000 nM 2.53%

CN(CC[C@@H](Oc1ccc(-c2ccccc2)cc1)c1ccc(F)cc1)CC(=O)O
inactive: 1 nM 0.18% | 8.33 nM 1.55% | 100 nM 0.56% | 833.33 nM 0.79% | 10000 nM 0.89%

CN(C)CCCN1c2ccccc2Sc2ccc(C(F)(F)F)cc21 [triflupromazine]
inactive: 1 nM 1.3% | 8.33 nM -0.49% | 100 nM -1.51% | 833.33 nM 1.78% | 10000 nM 0.59%

COc1cc(C(=O)N(CC[C@H]2CCCN2C)C/C(C)=C/c2ccccc2F)cc(OC)c1OC (racemic)
inactive: 1 nM -0.69% | 8.33 nM -1.9% | 100 nM 1.94% | 833.33 nM -0.01% | 10000 nM -1.76%

CN(C)C(=O)n1nnnc1Cc1ccc(-c2ccccc2)cc1
inactive: 1 nM -1.07% | 8.33 nM 2.48% | 100 nM 0.66% | 833.33 nM 2.07% | 10000 nM 1.15%
